From PubChem
This is a sample that favours compounds with a hit; in the whole collection about 21% have one here.
HCV inh – HCV inhibition; AID 651820; Huh7.5.1 HCVcc-Cre infection, luciferase reporter, 44 h; hit rate 3.4% among 340,000; Potency, µM (series often up to 41.8 µM), actives largely listed as inhibitors
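Antiviral activity was scored by luciferase reporter output from cells infected with HCVcc-Cre (~0.5 moi) in presence of compound, 44 h infection period, cells seeded 1,000/well 4 h prior.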
Pf growth 96h – P. falciparum growth inhibition at 96 hour, primary screen for plastid delayed-death inhibitors. P. falciparum luciferase reporter growth, 96 h. Potency, µM (titrated, usually from 28.7 µM), hits mostly inhibitors. hit rate 6.9% among 320,000
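Two-generation exposure (96 h) targets delayed-death phenotype. Reporter parasites carrying integrated firefly luciferase, in red cells at 2% hematocrit and 0.05% parasitemia final, kept at 37 C, 5% CO2; luminescence loss indicates inhibition.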
AMA1 RON2 block – AMA1-RON2 (P. falciparum) interaction inhibition | AlphaScreen AMA1-biotinylated RON2 peptide binding | hit rate 0.2% among 360,000 | Potency, µM (doses to about 58.2 µM), usual class: inhibitors; note: nearly all actives have a fitted effect of over 45% in size
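AMA1 (3D7) with his tag at 25 nM final met compounds first, then biotinylated RON2 peptide at 25 nM; detection used donor plus acceptor beads, 10 µg/mL apiece, read by AlphaScreen after 30 min at room temperature.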
Shiga inhibitor – inhibitors of Shiga toxin in Vero cells | AID 2315 | Vero cells, Shiga toxin protein synthesis inhibition reporter | hit rate 9.2% among 290,000 | inhibition, % at 38.7 µM; in the data active = inhibition mostly above about 28%, no sharp cut-off; inactive = mostly below about 43%
Pf growth 48h – P. falciparum growth inhibition at 48 hours (one generation) | P. falciparum luciferase growth in erythrocytes, 48 h | Potency, µM (titrated, usually from 28.7 µM), most hits filed as inhibitors | hit rate 5.9% among 310,000 | AID 504832
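First compound was added to culture medium, then infected red cells at 0.1% parasitemia and 2% hematocrit (final). After incubation at 37 C under 5% CO2, luciferase detection reagent was dispensed and light output recorded.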
Cycloheximide cs – counter-screen for Shiga toxin inhibitors: cycloheximide protein synthesis inhibition | cell reporter, cycloheximide protein synthesis inhibition counterscreen | max response, % | hit rate 12% among 300,000 | AID 2314; in the data active = max response mostly above about 13%, no sharp cut-off; inactive = mostly below about 14%; note: read at 38.3 µM for the half of the compounds with a filed dose
Hits are given with their value; - = inactive; ? = inconclusive; . = no result shown; [ ] = dose if it differs, or a comment. Unless noted, calls come from the whole dose curve; as a rule, active = well fitted curve in the direction sought with a large enough effect; inconclusive = small, poorly fitted or top-dose-only effect, or another doubt; inactive = no such curve, though single readings can be large; an effect the other way counts as inactive or inconclusive.

SMILES | HCV inh | Pf growth 96h | AMA1 RON2 block | Shiga inhibitor | Pf growth 48h | Cycloheximide cs
COc1ccc(-n2ncc3c(N4CCC(C)CC4)ncnc32)cc1 | - | - | - | 26 | - | 20
COc1ccc(-c2[nH]ncc2CN2CCC(O)(c3ccc(Cl)cc3)CC2)cc1 | ? | 11.7µM | ? | - | ? | -
CC(C)[C@@H]1Cc2[nH]n(C)c(=O)c2[C@H](c2ccc(F)cc2)O1 | . | . | - | . | . | .
CN(C)CCNc1oc(/C=C/c2ccccc2)nc1C#N | - | - | -[2.32 µM] | - | - | 22.8
Ic1ccc(N2CCN(Cc3c[nH]c4ncccc34)CC2)cc1 | ? | ? | - | . | ? | .
Cc1ccc(OC(=O)c2ccc(C)c(C)c2)cn1 | - | ? | - | 51.6 | - | 33.9
CC1CCCC(NC(=O)CCC(=O)N2CCOc3ccccc32)C1C (centres undefined) | - | 9.3µM | - | - | - | -
O=C(NCCc1cccc(Cl)c1)c1cccs1 | - | ? | - | 100.8 | - | 66.9
CCOC(=O)CSc1nc(=O)n2cc(C)ccc2n1 | - | - | - | - | - | 17.3
OC(CN1CCOCC1)c1ccc(F)cc1 (centres undefined) | - | - | - | - | - | -
O=C(NCc1ccco1)c1cc2ccccc2c(=O)o1 | - | - | - | 148 | - | 67
COc1cc2[nH]c(=O)c(C(=O)NCc3ccc(C)cc3)c(O)c2cc1OC | . | . | - | . | . | .
O=c1c(O)cccc2cc(O)c(O)c(O)c12 | - | ? | 2.51µM | - | - | -
O=P(c1ccccc1)(c1ccccc1)C(O)c1cccs1 (centres undefined) | . | . | - | . | . | .
CN(C)c1ccc(/C=N/NC(=O)CN(c2cccc(Cl)c2)S(C)(=O)=O)cc1Br | ? | . | - | - | 13.1µM | -
CC(C)C(=O)N1CCN(c2ccc(NC(=O)c3ccc4c(c3)OCCO4)cc2Cl)CC1 | 12.6µM | 4.65µM | - | - | . | -
O=S1(=O)c2ccc(Br)cc2N2CCC[C@@H]2CN1Cc1ccccc1 | ? | . | - | . | . | .
Cc1ccc2nc3c(cc2c1)CC1(C(=O)N(C)C(=O)N(C)C1=O)C1CCCCN31 (centres undefined) | ? | . | - | 69 | - | 19
NS(=O)(=O)c1cccc(C(=O)OCC(=O)NC2CCCc3ccccc32)c1 (centres undefined) | - | . | - | . | . | .
CCn1cc([N+](=O)[O-])c(C(=O)Nc2ccc(Br)cn2)n1 | - | - | - | - | - | -
Cc1nc2cc(NC(=O)N3CCC(c4ccccc4)C3)ccc2n1C (centres undefined) | - | . | - | 99 | - | 27
Cc1ccc(CNC(=O)c2sc3ccc(S(=O)(=O)N4CCCCC4)cc3c2N)cc1 | 32µM | ? | . | - | - | -
Cn1nc(-c2ccc(NCCO)c([N+](=O)[O-])c2)c2ccccc2c1=O | - | 5.2µM | - | - | - | -
Cc1cc(NC(=O)CN2C(=O)CC(c3ccco3)Sc3ccccc32)no1 (centres undefined) | 35.5µM | 11.7µM | - | - | ? | -
O=C(NCc1ccc(Cl)cc1)c1ccc(Cn2cc(C(F)(F)F)ccc2=O)cc1 | - | ? | - | - | ? | -
SMILES | HCV inh | Pf growth 96h | AMA1 RON2 block | Shiga inhibitor | Pf growth 48h | Cycloheximide cs
CCOC(=O)c1nc(Nc2ccc(N3CCC(C)CC3)cc2)c2ccccc2n1 | - | - | ? | - | ? | -
COc1cc2c(cc1NC(=O)Nc1ccc(F)cc1)oc1ccccc12 | ? | ? | - | - | - | -
Cc1ccccc1N1CCN(CC(=O)Nc2ccccc2C(=O)NC2CC2)CC1 | ? | ? | - | . | ? | .
Nc1nc(SCc2ccc(Cl)cc2Cl)nc2nc3c(cc12)CCCC3 | 8.91µM | 13.1µM | - | - | 8.28µM | -
COc1ccc(C(=O)Nc2cc(C)nn2-c2ccc(C)cc2)cc1 | ? | - | - | - | - | -
CCCCCNC(=O)c1c[nH]c2ccc(S(=O)(=O)N3CCC4(CC3)OCCO4)cc2c1=O | - | - | - | - | 13µM | -
